According to PubChem BioAssay (NCATS):
Results filed as inconclusive are left out. The source made the active and inactive calls. Unless noted, calls come from the whole dose curve; as a rule, active = well fitted curve in the direction sought with a large enough effect; inconclusive = small, poorly fitted or top-dose-only effect, or another doubt; inactive = no such curve, though single readings can be large; an effect the other way counts as inactive or inconclusive.

Tests used:
[1] = target: Beta-2 adrenergic receptor (Homo sapiens) (UniProt P07550); assay: qHTS validation assay of beta-arrestin-biased ligands of beta2-adrenergic receptor (AID 485366); note: 0% is about no effect
Summary of the method: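 qHTS, Tango cells, 1500 cells/well, DMEM + 1% FBS. Cpd 18 hr at 37 degrees C. Luciferin/ATP/CoA detection mix, 15 min RT, luminescence read. %Activity from corrected signal; CRC fit, curve class.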

[2] = target: Thioredoxin reductase 1, cytoplasmic (Rattus norvegicus) (UniProt O89049); assay: qHTS Assay for Substrates of Mammalian Selenoprotein Thioredoxin Reductase 1 (TrxR1) (AID 488772);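 note: series mostly up to about 57 µM; 0% is about no effect; a drop in NADPH fluorescence below the no-compound background marks a TrxR1 substrate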
Summary of the method: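 In this dual-purpose format, potential substrates are identified from the first fluorescence read after selenite addition, not from the 8-minute delta. Rat enzyme is preincubated with NADPH and then with compound at ~22 deg C.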

[3] = target: Thioredoxin reductase 1, cytoplasmic (Rattus norvegicus) (UniProt O89049); assay: qHTS Assay for Inhibitors of Mammalian Selenoprotein Thioredoxin Reductase 1 (TrxR1) (AID 488773); details: Potency: inhibition;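 note: drop in NADPH fluorescence over an 8 min run after selenite addition; series mostly up to about 57 µM; % is set by controls: 0 for no effect and ±100 for the full control effect; nearly all actives have a fitted effect of over 40% in size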
Summary of the method: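 Inhibition is scored from the loss of NADPH fluorescence between first and last reads of an 8-min kinetic run. Selenite (400 uM) was the substrate, added after 15 min compound preincubation at room temperature.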

[4] = target: Flap endonuclease 1 (Homo sapiens) (UniProt P39748); assay: qHTS Validation Assay for the Inhibitors of Human Flap endonuclease 1 (FEN1) (AID 488816); note: % is set by controls: 0 for no effect and ±100 for the full control effect
Summary of the method: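 qHTS format: compounds and 10 nM FEN1 incubated 15 min at room temperature before adding 50 nM substrate. Cleavage followed by reads at 0 and 15 min; normalized data fitted to a four-parameter Hill curve.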

[5] = target: Methanococcus maripaludis chaperonin (MmCpn) (UniProt Q6LX38); assay: High-Throughput Screening for Modulators of Cytosolic Chaperonin Activity: MmCpn Primary Screen (AID 488978);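 note: 50 nM MmCpn enzyme hydrolysing 30 µM ATP at 37 °C; 0% is about no effect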
Summary of the method: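 MmCpn (50 nM final) was preincubated with compound 5 min at RT, then 30 uM ATP (final) was added and the reaction ran 10 min at 37C. ADP produced was detected by Transcreener HTRF (ex 320 nm; em 590/665 nm).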

[6] = target: D(1A) dopamine receptor (Homo sapiens) (UniProt P21728); assay: HTS Assay for Allosteric Agonists of the Human D1 Dopamine Receptor: Primary Screen for Antagonists (AID 488983);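 note: calcium flux response to an EC80 dopamine challenge measured with no-wash dye; nearly all actives have a fitted effect of over 65% in size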; note: potency is the fitted concentration of half-maximal effect
Summary of the method: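 Calcium flux readout, no-wash dye, inducible HEK293 T-REx D1 line (force-coupled). Compound added after 10 s baseline, 180 s kinetic read; then dopamine at EC80, further 180 s read.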

[7] = Validation screen for small molecules that induce genotoxicity in human embryonic kidney (HEK293T) cells expressing luciferase-tagged ELG1 (AID 493106); note: potency is the fitted concentration of half-maximal effect
Summary of the method: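 qHTS format; 2,000 HEK293T ELG1-luc cells/well; 23 nL compound via pin tool; 16 hr, 37 °C/5% CO2; ONE-Glo, 30 min RT; luminescence read.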

[8] = target: ATPase family AAA domain-containing protein 5 (Homo sapiens) (UniProt Q96QE3); assay: Validation screen for small molecules that inhibit ELG1-dependent DNA repair in human embryonic kidney (HEK293T) cells expressing luciferase-tagged ELG1 (AID 493107); note: nearly all actives have a fitted effect of over 70% in size; note: potency is the fitted concentration of half-maximal effect
Summary of the method: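 ELG1-luciferase HEK293T reporter; 5-fluorouridine + compound/DMSO, 16 hr, 37 °C, 5% CO2; ONE-Glo 30 min RT; luminescence read, qHTS format.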

[9] = target: M-phase phosphoprotein 8 (Homo sapiens) (UniProt Q99549); assay: qHTS Validation Assay for Inhibitors for MPP8 Chromodomain Interactions with Methylated Histone Tails (AID 488949); note: nearly all actives have a fitted effect of over 55% in size; note: potency is the fitted concentration of half-maximal effect
Summary of the method: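 MPP8 (50 nM) was preincubated with biotinylated H3(1-18)K9me3 peptide (50 nM) in PBS pH 7.4, 0.01% Tween-20 for 30 min at room temperature, then with compounds for 30 min; binding was detected by AlphaScreen.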

[10] = target: Thyrotropin receptor (Homo sapiens) (UniProt P16473); assay: qHTS Assay for Antagonists of the Thyroid Stimulating Hormone Receptor (AID 488980); note: series mostly up to about 58 µM; 0% is about no effect
Summary of the method: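 HEK293 cells transfected with human TSHR, suspended in HEPES-buffered HBSS with 70 uM RO 20-1724, were treated with compounds plus TSH at EC80 (4 nM final). cAMP was measured by competitive HTRF (cryptate anti-cAMP antibody, cAMP-d2 acceptor).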

[11] = target: D(1A) dopamine receptor (Homo sapiens) (UniProt P21728); assay: HTS Assay for Allosteric Agonists of the Human D1 Dopamine Receptor: Primary Screen for Agonists (AID 488981); note: 0% is about no effect
Summary of the method: (§1)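 Calcium flux in an inducible, force-coupled HEK293 Trex D1 line (overnight at 30 C): agonist mode is the 180 s kinetic read after compound; potentiator mode is the following 180 s read after dopamine at EC20.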

[12] = target: D(1A) dopamine receptor (Homo sapiens) (UniProt P21728); assay: HTS Assay for Allosteric Agonists of the Human D1 Dopamine Receptor: Primary Screen for Potentiators (AID 488982); note: 0% is about no effect
Summary of the method: as §1

[13] = target: Thyrotropin-releasing hormone receptor (Homo sapiens) (UniProt P34981); assay: qHTS for Small Molecule Agonists and Allosteric Enhancers of Human TRH Receptor: Validation Screen for Agonists (AID 493127;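 active = calcium activation more than 3 SD above the typical response in the agonist read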;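 note: intracellular calcium rise by fluo-8 fluorescence before TRH EC20 addition; 0% is about no effect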); details: TRH receptor agonist cell assay; at 2 µM; active compounds read high
Summary of the method: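 Read-out: intracellular calcium release measured kinetically by FDSS (fluo-8, ex 480/em 530 nm), 1 reading/s after a 10-cycle baseline. TRHR cells, 2000/well, cultured 18 h at 33.5C, dye-loaded at room temp. Compound-evoked positive calcium signal flags agonists.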

[14] = target: Chromobox protein homolog 1 (Homo sapiens) (UniProt P83916); assay: qHTS Validation Assay for Inhibitors of HP1-beta Chromodomain Interactions with Methylated Histone Tails (AID 488953); note: nearly all actives have a fitted effect of over 50% in size; note: potency is the fitted concentration of half-maximal effect
Summary of the method: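 AlphaScreen proximity readout: streptavidin donor and Ni-chelate acceptor beads, 10 ug/mL final, 30 min dark, RT. Complex of 50 nM HP1-beta and 50 nM b-H3(1-18)K9me3 formed 30 min, then compound-treated 30 min; PBS pH 7.4/0.01% Tween-20.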

[15] = target: Transient receptor potential cation channel subfamily V member 1 (Homo sapiens) (UniProt Q8NER1); assay: HTS Assay for Compounds that Act as Enhancers of the Vanilloid Receptor 1 (AID 488979); note: 0% is about no effect
Summary of the method: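 Calcium influx kinetics via Fluo-8 (480/520 nm) in TRPV1-expressing cells, 2000/well cultured overnight at 35.5C. Compound-alone read 3 min (agonist phase), followed by EC20 capsaicin challenge for 2 min (enhancer phase).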

Sequence of Transient receptor potential cation channel subfamily V member 1 (Homo sapiens) (Q8NER1 whole entry, looked up): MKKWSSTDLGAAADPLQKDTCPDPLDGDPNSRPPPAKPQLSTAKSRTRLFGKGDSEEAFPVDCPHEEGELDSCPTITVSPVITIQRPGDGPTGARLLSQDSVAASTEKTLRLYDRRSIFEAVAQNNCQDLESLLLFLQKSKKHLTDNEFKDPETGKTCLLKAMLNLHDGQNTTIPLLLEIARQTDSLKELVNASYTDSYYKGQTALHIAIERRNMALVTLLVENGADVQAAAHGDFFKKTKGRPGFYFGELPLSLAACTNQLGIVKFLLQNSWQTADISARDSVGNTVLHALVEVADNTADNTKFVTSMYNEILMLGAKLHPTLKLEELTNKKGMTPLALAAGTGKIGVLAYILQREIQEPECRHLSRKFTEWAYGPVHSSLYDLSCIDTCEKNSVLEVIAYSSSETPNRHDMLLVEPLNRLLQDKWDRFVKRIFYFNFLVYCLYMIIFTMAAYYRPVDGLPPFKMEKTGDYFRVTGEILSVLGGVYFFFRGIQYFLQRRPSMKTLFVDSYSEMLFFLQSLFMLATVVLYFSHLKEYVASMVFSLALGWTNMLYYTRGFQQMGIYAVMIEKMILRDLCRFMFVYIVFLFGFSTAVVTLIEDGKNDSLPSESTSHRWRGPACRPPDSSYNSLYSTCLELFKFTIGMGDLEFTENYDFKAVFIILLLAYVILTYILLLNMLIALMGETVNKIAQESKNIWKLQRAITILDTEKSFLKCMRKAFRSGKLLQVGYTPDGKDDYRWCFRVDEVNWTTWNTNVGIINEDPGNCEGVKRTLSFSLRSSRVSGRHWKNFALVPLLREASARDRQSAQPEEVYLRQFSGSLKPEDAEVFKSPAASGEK
Sequence of Thioredoxin reductase 1, cytoplasmic (Rattus norvegicus) (O89049 whole entry, looked up): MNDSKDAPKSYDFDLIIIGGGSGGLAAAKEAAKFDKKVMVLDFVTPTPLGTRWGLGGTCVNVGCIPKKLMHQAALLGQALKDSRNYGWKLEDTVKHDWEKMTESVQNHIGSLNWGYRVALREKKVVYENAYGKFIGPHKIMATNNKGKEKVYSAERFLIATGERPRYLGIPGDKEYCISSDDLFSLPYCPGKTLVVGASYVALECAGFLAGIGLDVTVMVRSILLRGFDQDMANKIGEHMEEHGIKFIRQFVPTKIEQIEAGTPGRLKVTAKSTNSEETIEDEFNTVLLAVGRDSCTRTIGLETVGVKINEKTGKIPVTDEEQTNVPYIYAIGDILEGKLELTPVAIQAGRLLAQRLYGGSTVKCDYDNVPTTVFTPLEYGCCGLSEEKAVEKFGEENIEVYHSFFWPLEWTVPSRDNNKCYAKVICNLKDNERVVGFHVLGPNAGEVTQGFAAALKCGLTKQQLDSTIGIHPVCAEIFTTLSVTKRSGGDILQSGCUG
Sequence of Thyrotropin receptor (Homo sapiens) (P16473 whole entry, looked up): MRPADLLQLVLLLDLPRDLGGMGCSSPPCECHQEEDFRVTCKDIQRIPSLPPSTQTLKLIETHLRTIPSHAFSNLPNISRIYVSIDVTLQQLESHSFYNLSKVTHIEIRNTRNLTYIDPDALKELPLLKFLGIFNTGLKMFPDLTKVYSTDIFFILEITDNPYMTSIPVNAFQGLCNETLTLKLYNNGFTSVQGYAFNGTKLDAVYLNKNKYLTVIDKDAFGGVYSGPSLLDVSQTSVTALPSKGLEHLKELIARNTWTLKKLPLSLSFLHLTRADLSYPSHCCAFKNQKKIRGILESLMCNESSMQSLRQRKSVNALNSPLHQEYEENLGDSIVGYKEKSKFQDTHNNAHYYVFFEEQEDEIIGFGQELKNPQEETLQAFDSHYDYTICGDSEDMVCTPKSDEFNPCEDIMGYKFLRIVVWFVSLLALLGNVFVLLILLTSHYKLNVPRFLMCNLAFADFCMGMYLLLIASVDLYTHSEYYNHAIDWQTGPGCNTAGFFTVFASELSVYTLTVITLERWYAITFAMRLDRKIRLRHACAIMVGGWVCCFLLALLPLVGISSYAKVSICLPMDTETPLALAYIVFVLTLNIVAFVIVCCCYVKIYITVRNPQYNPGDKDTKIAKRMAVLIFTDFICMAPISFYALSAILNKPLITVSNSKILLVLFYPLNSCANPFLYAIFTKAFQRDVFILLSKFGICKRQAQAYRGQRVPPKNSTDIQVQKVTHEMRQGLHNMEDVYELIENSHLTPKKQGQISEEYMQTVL
Sequence of Chromobox protein homolog 1 (Homo sapiens) (P83916 whole entry, looked up): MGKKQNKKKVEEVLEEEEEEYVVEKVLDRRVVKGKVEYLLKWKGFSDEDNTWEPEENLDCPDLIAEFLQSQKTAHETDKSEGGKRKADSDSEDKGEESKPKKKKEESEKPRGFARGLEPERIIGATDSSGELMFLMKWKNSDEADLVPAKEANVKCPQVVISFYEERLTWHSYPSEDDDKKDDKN
Sequence of Beta-2 adrenergic receptor (Homo sapiens) (P07550 whole entry, looked up): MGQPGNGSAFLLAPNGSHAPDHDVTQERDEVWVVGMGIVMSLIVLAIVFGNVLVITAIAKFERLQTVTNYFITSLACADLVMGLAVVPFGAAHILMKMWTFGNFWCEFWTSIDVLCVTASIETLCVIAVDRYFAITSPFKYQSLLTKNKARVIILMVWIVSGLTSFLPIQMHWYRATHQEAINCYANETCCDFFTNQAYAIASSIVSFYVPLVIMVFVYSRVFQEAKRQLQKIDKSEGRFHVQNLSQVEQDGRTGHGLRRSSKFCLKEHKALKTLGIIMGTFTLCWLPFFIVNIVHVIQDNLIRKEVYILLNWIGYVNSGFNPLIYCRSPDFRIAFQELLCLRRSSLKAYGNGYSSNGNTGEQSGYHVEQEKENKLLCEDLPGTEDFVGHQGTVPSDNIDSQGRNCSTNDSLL
Sequence of M-phase phosphoprotein 8 (Homo sapiens) (Q99549 whole entry, looked up): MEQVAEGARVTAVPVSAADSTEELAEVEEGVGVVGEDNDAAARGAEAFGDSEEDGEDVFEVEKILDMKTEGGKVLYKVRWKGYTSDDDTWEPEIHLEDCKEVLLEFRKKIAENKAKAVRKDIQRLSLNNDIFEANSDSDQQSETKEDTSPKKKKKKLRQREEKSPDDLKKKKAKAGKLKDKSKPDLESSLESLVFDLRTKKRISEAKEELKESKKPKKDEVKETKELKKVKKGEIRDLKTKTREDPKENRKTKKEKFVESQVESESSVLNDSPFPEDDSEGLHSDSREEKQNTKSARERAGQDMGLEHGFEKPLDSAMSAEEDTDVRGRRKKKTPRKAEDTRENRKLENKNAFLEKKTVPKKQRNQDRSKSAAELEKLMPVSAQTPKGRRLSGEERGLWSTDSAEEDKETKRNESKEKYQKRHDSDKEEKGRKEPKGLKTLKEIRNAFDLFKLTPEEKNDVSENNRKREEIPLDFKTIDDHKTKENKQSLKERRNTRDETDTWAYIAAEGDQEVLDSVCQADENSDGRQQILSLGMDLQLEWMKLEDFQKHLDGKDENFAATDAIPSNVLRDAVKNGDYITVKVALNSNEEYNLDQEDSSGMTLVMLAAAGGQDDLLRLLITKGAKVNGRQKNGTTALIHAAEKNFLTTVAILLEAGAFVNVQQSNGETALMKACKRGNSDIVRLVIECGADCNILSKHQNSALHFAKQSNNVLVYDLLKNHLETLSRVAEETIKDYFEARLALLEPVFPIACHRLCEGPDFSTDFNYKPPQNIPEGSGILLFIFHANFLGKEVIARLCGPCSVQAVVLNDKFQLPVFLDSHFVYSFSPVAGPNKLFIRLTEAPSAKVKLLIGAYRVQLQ
Sequence of D(1A) dopamine receptor (Homo sapiens) (P21728 whole entry, looked up): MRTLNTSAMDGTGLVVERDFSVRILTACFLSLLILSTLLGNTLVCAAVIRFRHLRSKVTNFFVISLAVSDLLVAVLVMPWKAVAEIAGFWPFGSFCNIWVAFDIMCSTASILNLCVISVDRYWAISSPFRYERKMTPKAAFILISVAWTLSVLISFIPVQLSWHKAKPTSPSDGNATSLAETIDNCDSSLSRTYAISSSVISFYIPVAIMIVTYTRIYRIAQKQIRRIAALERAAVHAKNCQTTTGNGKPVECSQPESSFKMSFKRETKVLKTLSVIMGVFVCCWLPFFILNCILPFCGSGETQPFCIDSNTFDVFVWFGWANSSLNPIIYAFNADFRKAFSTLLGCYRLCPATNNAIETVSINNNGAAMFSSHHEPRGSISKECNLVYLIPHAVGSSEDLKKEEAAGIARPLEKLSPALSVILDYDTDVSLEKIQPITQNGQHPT
Sequence of Methanococcus maripaludis chaperonin (MmCpn) (Q6LX38 1-543): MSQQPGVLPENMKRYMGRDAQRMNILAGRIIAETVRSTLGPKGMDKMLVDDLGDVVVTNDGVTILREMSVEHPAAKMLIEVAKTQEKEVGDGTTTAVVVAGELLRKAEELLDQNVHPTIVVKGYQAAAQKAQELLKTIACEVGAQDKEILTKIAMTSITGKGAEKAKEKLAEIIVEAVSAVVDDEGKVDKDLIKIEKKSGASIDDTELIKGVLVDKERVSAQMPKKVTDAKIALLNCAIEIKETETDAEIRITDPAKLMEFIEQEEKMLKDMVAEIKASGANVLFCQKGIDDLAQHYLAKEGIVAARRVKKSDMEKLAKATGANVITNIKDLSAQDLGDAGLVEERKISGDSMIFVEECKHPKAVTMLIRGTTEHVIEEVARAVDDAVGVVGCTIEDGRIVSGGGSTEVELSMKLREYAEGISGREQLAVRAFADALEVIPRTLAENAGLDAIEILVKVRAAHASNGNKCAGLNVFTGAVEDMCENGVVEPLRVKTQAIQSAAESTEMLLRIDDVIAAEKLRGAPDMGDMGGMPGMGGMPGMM
Sequence of Thyrotropin-releasing hormone receptor (Homo sapiens) (P34981 whole entry, looked up): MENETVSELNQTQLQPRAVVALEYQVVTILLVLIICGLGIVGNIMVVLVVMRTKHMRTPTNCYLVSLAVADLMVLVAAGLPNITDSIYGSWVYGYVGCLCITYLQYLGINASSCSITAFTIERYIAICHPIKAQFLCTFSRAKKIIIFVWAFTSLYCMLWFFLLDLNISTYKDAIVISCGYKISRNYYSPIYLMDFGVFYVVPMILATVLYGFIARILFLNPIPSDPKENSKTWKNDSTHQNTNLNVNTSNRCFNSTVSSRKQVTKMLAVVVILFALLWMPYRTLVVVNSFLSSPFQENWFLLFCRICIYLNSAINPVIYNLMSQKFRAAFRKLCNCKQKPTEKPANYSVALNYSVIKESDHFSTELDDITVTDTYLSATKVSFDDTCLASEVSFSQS

CN(CC[C@@H](Oc1ccc(C(F)(F)F)cc1)c1ccccc1)CC(=O)O
inactive: outcome [1] | outcome [2] | Potency [3] | Potency [4] | outcome [5] | Potency [6] | Potency [7] | Potency [8]

N#CC(=C(\N)Sc1ccccc1N)/C(C#N)=C(/N)Sc1ccccc1N
inactive: outcome [1] | outcome [2] | Potency [3] | Potency [4] | Potency [9] | outcome [5] | outcome [10] | Potency [11] | Potency [12] | Potency [7] | activation [13] 2.62%

Nc1nc2c(cnn2CCc2ccccc2)c2nc(-c3ccco3)nn12
inactive: outcome [1] | outcome [2] | Potency [3] | Potency [4] | Potency [9] | outcome [5] | Potency [12] | Potency [6] | Potency [8]

COc1cc(/C=C(\C#N)C(=O)Nc2nnc(C(F)(F)F)s2)ccc1OCc1ccc(C(F)(F)F)cc1C(F)(F)F
inactive: outcome [1] | outcome [2] | Potency [3] | Potency [9] | outcome [5] | Potency [11] | Potency [12] | Potency [6] | Potency [7]
active: Potency [14] 89.1 µM

O=C1Cc2c([nH]c3ccc(Br)cc23)-c2ccccc2N1
inactive: outcome [1] | outcome [2] | Potency [4] | Potency [9] | outcome [5] | outcome [15] | outcome [10] | Potency [11] | Potency [12] | Potency [6] | activation [13] 9.25%
active: Potency [7] 0.411 µM

N#C/C(=C\c1ccc(O)c(O)c1)C(=O)NCCCNC(=O)/C(C#N)=C/c1ccc(O)c(O)c1
inactive: outcome [1] | outcome [5] | outcome [15] | outcome [10] | Potency [11] | Potency [6] | Potency [7] | activation [13] -0.0625%

CCCCCCCCCCC(C)(C)C(=O)Nc1c(OC)cc(OC)cc1OC
inactive: outcome [1] | outcome [2] | Potency [3] | Potency [4] | Potency [9] | Potency [14] | outcome [5] | Potency [11] | Potency [7] | Potency [8]

C=C1C[C@@]23CC[C@H]4[C@@](C)(CCC[C@@]4(C)C(=O)OC4OC(CO)C(O)C(O)C4O)[C@@H]2CC[C@]1(OC1OC(CO)C(O)C(O)C1OC1OC(CO)C(O)C(O)C1O)C3 (some centres undefined)
active: Potency [14] 0.006 µM
inactive: outcome [1] | outcome [2] | Potency [3] | Potency [4] | Potency [9] | outcome [5] | Potency [11] | Potency [6] | Potency [7]

OC[C@H]1O[C@H](n2cnc3c(N[C@H]4CCC[C@@H]4O)ncnc32)[C@H](O)[C@@H]1O
inactive: outcome [1] | outcome [2] | Potency [4] | Potency [14] | outcome [5] | Potency [12] | Potency [6]

O=C1NC(=O)c2cc(Nc3ccccc3)c(Nc3ccccc3)cc21
active: Potency [9] 31.6 µM | Potency [8] 13 µM
inactive: outcome [1] | outcome [2] | Potency [3] | Potency [4] | outcome [5] | outcome [15] | outcome [10] | Potency [11] | Potency [12] | Potency [6] | Potency [7] | activation [13] 6%

NCCNS(=O)(=O)c1cccc2c(Cl)cccc12
inactive: outcome [1] | outcome [2] | Potency [3] | Potency [4] | Potency [9] | Potency [14] | outcome [5] | outcome [10] | Potency [11] | Potency [12] | Potency [6] | Potency [7] | activation [13] 2.62%

C[C@]12C=CC(=O)C=C1CC[C@@H]1C2=CC[C@]2(C)[C@@H](C(=O)CN3CCN(c4cc(N5CCCC5)nc(N5CCCC5)n4)CC3)CC[C@@H]12
inactive: outcome [1] | Potency [4] | outcome [5] | Potency [6] | Potency [7]

CNCCc1cnc(CCC(c2ccccc2)c2ccccc2)[nH]1
inactive: outcome [1] | outcome [2] | Potency [3] | Potency [4] | Potency [9] | outcome [5] | Potency [12] | Potency [6] | Potency [7] | Potency [8]

OC1(c2ccc(Cl)cc2)CCN(Cc2c[nH]c3ccccc23)CC1
inactive: outcome [1] | outcome [2] | Potency [3] | Potency [4] | outcome [5] | outcome [10] | Potency [7] | Potency [8] | activation [13] 7.75%

O=C(O)/C(=C/c1c(C(=O)O)[nH]c2cc(Cl)cc(Cl)c12)c1ccccc1
inactive: outcome [1] | outcome [2] | Potency [3] | Potency [4] | Potency [9] | outcome [5] | outcome [15] | outcome [10] | Potency [11] | Potency [12] | Potency [6] | Potency [7] | Potency [8] | activation [13] 1.12%

CN1Cc2sccc2C(c2ccc(O)c(O)c2)C1 (centres undefined)
inactive: outcome [1] | outcome [2] | Potency [4] | Potency [9] | outcome [5] | Potency [12] | Potency [7] | Potency [8]
active: Potency [6] 0.355 µM

Oc1ccc(/C=C/c2ccc(/C=C/c3ccc(O)cc3)c(Br)c2)cc1
inactive: outcome [1] | outcome [2] | Potency [4] | outcome [5] | Potency [11] | Potency [6] | Potency [7]

N#Cc1cc([N+](=O)[O-])c2sc(C(N)=O)[n+]([O-])c2c1
inactive: outcome [1] | outcome [2] | Potency [3] | Potency [4] | Potency [9] | outcome [5] | Potency [11] | Potency [12] | Potency [6] | Potency [7]
active: Potency [8] 16.4 µM

Nc1ccc(-c2ccc3ccccc3n2)cc1
inactive: outcome [1] | outcome [2] | Potency [3] | Potency [4] | outcome [5] | outcome [15] | outcome [10] | Potency [11] | Potency [12] | Potency [6] | activation [13] 4%
active: Potency [7] 2.59 µM
